{"source": "PubChem BioAssay (NCATS)", "note": "Records with an inconclusive call do not appear. Unmarked numbers belong to inactive results. Calls of active or inactive are those of the source. Unless noted, the call rests on the fitted dose curve. On the % scale 0 is the no-effect control and ±100 the full control effect; potency means the concentration at half of the fitted maximal effect."}
{"test_system": "not listed separately", "test": "qHTS for Inhibitors of the Functional Ribonucleoprotein Complex (vRNP) of Lymphocytic Choriomeningitis Arenaviruses (LCMV): Viability assay - alamar blue signal for LCMV Primary Screen (AID 1347085; calls by dose curve; tested in HEK293 reporter line; further: nearly all actives have a fitted effect of over 80% in size)", "conditions": "alamar blue viability counter-screen, LCMV vRNP screen cells; series mostly up to 57.5 µM; activity change, negative = lower viability: at the top concentration"}
{"smiles": "CCN(CC)CCNC(=O)COc1ccc(Cl)cc1", "activity change, negative = lower viability": "5.12%"}
{"smiles": "CN[C@@H]1C[C@H]2O[C@@](C)([C@H]1OC)n1c3ccccc3c3c4c(c5c6ccccc6n2c5c31)C(=O)N[C@H]4O", "Potency": "2.73 µM (active)"}
{"smiles": "O=C1NC(=O)[C@@H](c2cn3c4c(cccc24)CCC3)[C@H]1c1c[nH]c2ccccc12", "Potency": "4.32 µM (active)"}
{"smiles": "COC1C(O)C(C)OC(OC2CCC3(C)C(CCC4C3C(O)CC3(C)C(C5=CC(=O)OC5)CCC43O)C2)C1O", "note": "(stereo not drawn)", "Potency": "0.355 µM (active)"}
{"smiles": "O=c1[nH]c(=O)n([C@H]2C[C@@H](O)[C@@H](CO)O2)cc1F", "Potency": "7.69 µM (active)"}
{"smiles": "CC(Cc1ccccc1)(NC(=O)CN)c1ccccc1", "note": "(stereo not drawn)", "activity change, negative = lower viability": "-7.15%"}
{"smiles": "CC[C@H]1OC(=O)[C@H](C)[C@@H](O[C@H]2C[C@@](C)(OC)[C@@H](O)[C@H](C)O2)[C@H](C)[C@@H](O[C@@H]2O[C@H](C)C[C@H](N(C)C)[C@H]2O)[C@](C)(O)C[C@H](C)C(=NOCOCCOC)[C@H](C)[C@@H](O)[C@]1(C)O", "activity change, negative = lower viability": "7.87%"}
{"smiles": "CC(=O)OCC(=O)[C@@]12N=C(C)O[C@H]1C[C@H]1[C@@H]3CCC4=CC(=O)C=C[C@]4(C)[C@@H]3[C@@H](O)C[C@@]12C", "activity change, negative = lower viability": "-21.2%"}
{"smiles": "CC[n+]1c(/C=C/C=C2/N(C)c3ccccc3C2(C)C)sc2ccccc21", "Potency": "0.708 µM (active)"}
{"smiles": "C[C@@H](Oc1ccc2[nH]nc(C=Cc3cnn(CCO)c3)c2c1)c1c(Cl)cncc1Cl", "Potency": "27.3 µM (active)"}
{"smiles": "C[C@@H]1[C@H](O)[C@@H](C)C=CC=CC=CC=CC=CC=CC=C[C@H](O[C@@H]2O[C@H](C)[C@H](O)[C@H](N)[C@@H]2O)C[C@@H]2O[C@](O)(C[C@@H](O)C[C@@H](O)[C@H](O)CC[C@@H](O)C[C@@H](O)CC(=O)O[C@H]1C)C[C@H](O)[C@@H]2C(=O)O", "Potency": "8.63 µM (active)"}
{"smiles": "O=C(c1ccc(F)c(F)c1Nc1ccc(I)cc1F)N1CC(O)([C@H]2CCCCN2)C1", "Potency": "3.06 µM (active)"}
{"smiles": "Clc1ccc(C2(c3ccc(-c4cn[nH]c4)cc3)CCNCC2)cc1", "Potency": "5.44 µM (active)"}
{"smiles": "CC(=CCOc1ccc2ccc(=O)oc2c1)C1=CC(=O)C(C)(C)O1", "activity change, negative = lower viability": "0.979%"}
{"smiles": "O=C(O)CO", "activity change, negative = lower viability": "-4.47% [at 115 µM]"}
{"smiles": "O=C(C=Cc1ccc(CN(CCO)CCc2c[nH]c3ccccc23)cc1)NO", "Potency": "1.37 µM (active)"}
{"smiles": "CCCCC1CCC(=O)O1", "note": "(stereo not drawn)", "activity change, negative = lower viability": "13.7% [at 115 µM]"}
{"smiles": "C=Cc1ncc(OC)c2c1[nH]c1ccccc12", "activity change, negative = lower viability": "-10.8%"}
{"smiles": "O=C(O)CO.[NH2-].[NH2-].[Pt+2]", "activity change, negative = lower viability": "17.1%"}
{"smiles": "Cc1cnc(Nc2ccc(N3CCN(C)CC3)cc2)nc1Nc1cccc(S(=O)(=O)NC(C)(C)C)c1", "Potency": "30.6 µM (active)"}
{"smiles": "Cc1nc(NC(=O)N2CCC[C@@H]2C(N)=O)sc1-c1ccnc(C(C)(C)C(F)(F)F)c1", "activity change, negative = lower viability": "-31.4%"}
{"smiles": "O=C(OCCOCCO)c1ccccc1Nc1cccc(C(F)(F)F)c1", "activity change, negative = lower viability": "0.774%"}
{"smiles": "CC(=O)OCC(=O)[C@@]12OC(C)(C)O[C@H]1C[C@H]1[C@@H]3C[C@H](F)C4=CC(=O)C=C[C@]4(C)[C@@]3(F)[C@@H](O)C[C@@]12C", "activity change, negative = lower viability": "-12.7%"}
{"smiles": "O=C1NC2C(=CC(O)C(O)C2O)c2cc3c(cc21)OCO3", "note": "(stereo not drawn)", "Potency": "0.282 µM (active)"}
{"smiles": "CC(=O)OC1CC2(O)C3CCC4CC(O)CCC4(C)C3CCC2(C)C1C1=CC(=O)OC1", "note": "(stereo not drawn)", "Potency": "0.316 µM (active)"}
{"smiles": "CCC1=C[C@@H]2CN(C1)Cc1c([nH]c3ccccc13)[C@@](C(=O)OC)(c1cc3c(cc1OC)N(C)[C@@H]1[C@@](O)(C(=O)OC)[C@H](OC(C)=O)[C@]4(CC)C=CCN5CC[C@]31[C@@H]54)C2", "Potency": "0.217 µM (active)"}
{"smiles": "C=C1C(=O)O[C@@H]2C[C@@H](C)[C@@H]3C=CC(=O)[C@@]3(C)[C@@H](OC(C)=O)[C@H]12", "Potency": "4.47 µM (active)"}
{"smiles": "CNC1CCC(N(Cc2cccc(-c3ccncc3)c2)C(=O)c2sc3c(F)ccc(F)c3c2Cl)CC1", "note": "(stereo not drawn)", "Potency": "5.44 µM (active)"}
{"smiles": "COc1cc(C)ccc1O", "activity change, negative = lower viability": "26.4% [at 115 µM]"}
{"smiles": "C[C@H]1[C@H](O)O[C@@H]2O[C@@]3(C)CC[C@@H]4[C@H](C)CC[C@@H]1[C@@]24OO3", "Potency": "15.8 µM (active)"}
{"smiles": "CCCCCN=C(N)NN=Cc1c[nH]c2ccc(OC)cc12", "Potency": "10.9 µM (active)"}
{"smiles": "C=C1CCC2[C@](C)(CO)[C@H](O)CC[C@@]2(C)[C@@H]1/C=C/C1=CCOC1=O", "note": "(stereo partly drawn)", "activity change, negative = lower viability": "19.5%"}
{"smiles": "C/C=C/c1ccc(OC(C)[C@@H](O)c2ccc(O)c(OC)c2)c(OC)c1", "note": "(stereo partly drawn)", "activity change, negative = lower viability": "-0.495%"}
{"smiles": "COc1cc(C(=S)N2CCOCC2)cc(OC)c1OC", "activity change, negative = lower viability": "7.35%"}
{"smiles": "CO[C@H]1C[C@@H]2CC[C@@H](C)[C@@](O)(O2)C(=O)C(=O)N2CCCC[C@@H]2C(=O)O[C@H]([C@H](C)C[C@@H]2CC[C@H](OP(C)(C)=O)[C@H](OC)C2)CC(=O)[C@H](C)C=C(C)[C@@H](O)[C@@H](OC)C(=O)[C@H](C)C[C@H](C)C=CC=CC=C1C", "Potency": "0.0153 µM (active)"}
{"target": "Nucleoprotein (Lymphocytic choriomeningitis virus (strain Armstrong)) (UniProt P09992)", "sequence (P09992 whole entry, looked up)": "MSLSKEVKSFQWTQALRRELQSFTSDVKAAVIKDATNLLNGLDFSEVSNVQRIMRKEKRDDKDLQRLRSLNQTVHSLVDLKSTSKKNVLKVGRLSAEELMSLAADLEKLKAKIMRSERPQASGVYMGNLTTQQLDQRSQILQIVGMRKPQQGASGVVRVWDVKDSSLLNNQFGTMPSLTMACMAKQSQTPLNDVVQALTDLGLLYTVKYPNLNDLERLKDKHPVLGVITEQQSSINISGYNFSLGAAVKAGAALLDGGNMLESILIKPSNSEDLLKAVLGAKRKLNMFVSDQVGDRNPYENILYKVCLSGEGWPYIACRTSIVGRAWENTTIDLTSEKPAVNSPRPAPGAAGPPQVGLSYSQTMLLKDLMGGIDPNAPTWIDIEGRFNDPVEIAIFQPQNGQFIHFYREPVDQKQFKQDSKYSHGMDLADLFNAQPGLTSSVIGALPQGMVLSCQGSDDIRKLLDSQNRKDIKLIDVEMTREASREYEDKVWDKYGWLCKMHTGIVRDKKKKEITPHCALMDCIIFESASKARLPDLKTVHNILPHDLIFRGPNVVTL", "test": "qHTS for Inhibitors of the Functional Ribonucleoprotein Complex (vRNP) of Lymphocytic Choriomeningitis Arenaviruses (LCMV): LCMV Primary Screen - GLuc reporter signal (AID 1347086); further: nearly all actives have a fitted effect of over 70% in size", "conditions": "LCMV minigenome vRNP cell assay, Gaussia luciferase reporter; series mostly up to 57.5 µM; activity change, negative = inhibition: at the top concentration", "units": {"activity change, negative = inhibition": "%"}}
{"smiles": "C[C@@H]1[C@H](O)[C@@H](C)C=CC=CC=CC=CC=CC=CC=C[C@H](O[C@@H]2O[C@H](C)[C@H](O)[C@H](N)[C@@H]2O)C[C@@H]2O[C@](O)(C[C@@H](O)C[C@@H](O)[C@H](O)CC[C@@H](O)C[C@@H](O)CC(=O)O[C@H]1C)C[C@H](O)[C@@H]2C(=O)O", "Potency": "4.85 µM (active)"}
{"smiles": "Cc1cnc(Nc2ccc(N3CCN(C)CC3)cc2)nc1Nc1cccc(S(=O)(=O)NC(C)(C)C)c1", "Potency": "30.6 µM (active)"}
{"smiles": "Cc1nc(NC(=O)N2CCC[C@@H]2C(N)=O)sc1-c1ccnc(C(C)(C)C(F)(F)F)c1", "activity change, negative = inhibition": -19.8}
